Compound activity from PubChem BioAssay.
Mcl1 Bid PPI – disrupts binding of human Mcl-1 to Bid peptide; Q07820; TR-FRET Mcl-1/Bid-Dy647 peptide binding, 1536-well; 0.97% of 220,000 active; inhibition, % at 21.7 µM; AID 1021;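 active = compounds that cut the binding signal by more than half at the single screening dose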;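 note: His-tagged Mcl-1 with europium anti-His antibody binding Bid BH3 peptide; 0% = Mcl-1 plus peptide wells and 100% = peptide-only wells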
Target sequence (Q07820 whole entry, looked up): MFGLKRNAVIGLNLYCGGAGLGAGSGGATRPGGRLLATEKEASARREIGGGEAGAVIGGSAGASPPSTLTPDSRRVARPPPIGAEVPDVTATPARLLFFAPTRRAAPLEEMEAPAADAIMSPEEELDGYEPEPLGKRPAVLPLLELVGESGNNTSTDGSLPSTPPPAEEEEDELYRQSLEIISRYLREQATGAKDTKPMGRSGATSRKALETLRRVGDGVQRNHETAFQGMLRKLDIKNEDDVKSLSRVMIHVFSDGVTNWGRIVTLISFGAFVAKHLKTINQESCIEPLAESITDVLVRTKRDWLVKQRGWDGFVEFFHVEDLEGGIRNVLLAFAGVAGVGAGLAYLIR
Mcl1-Noxa inh – Mcl-1/Noxa interaction inhibition; 1.5% of 220,000 active; inhibition, % at 21.7 µM; AID 1022; TR-FRET Mcl-1/Noxa peptide binding, 2 h; Q07820;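 active = compounds that cut the protein-peptide binding signal by more than 50% relative to plate controls in a single-dose test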;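 note: His-tagged Mcl-1 with rhodamine Noxa BH3 peptide and terbium anti-His antibody; 0% = Mcl-1 plus Noxa peptide wells and 100% = peptide-only wells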
GLD-1 RNA inh – GLD-1-TGE RNA interaction inhibition (C. elegans) | inhibition, % at 5.96 µM | purified GLD-1 + fluorescein TGE RNA, fluorescence polarization | 0.44% of 320,000 active;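 active = percent inhibition above a per-plate cutoff, the plate mean of test compounds plus 3 SD, cut at about 30% in these data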;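 note: 0% = DMSO wells with GLD-1 and probe and 100% = wells lacking GLD-1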
Mcl-1 Bim block – human Bim-Mcl-1 interaction inhibition. Q07820. Bead-based flow cytometry, Bim peptide-Mcl-1 binding. inhibition, % at 10 µM. 0.1% of 190,000 active; in the data active = inhibition above about 40%;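 note: 0% = no compound tracer wells and 100% = peptide blocker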
Bcl-xL primary – Bcl-xL (human) inhibition | AID 2129 | 0.7% of 320,000 active | inhibition, % at 10.9 µM | Q07817 | GST-Bcl-xL / FITC-Bim BH3 peptide fluorescence polarization;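 active = inhibition above the mean of all tested compounds plus 3 SD, cutoff set per campaign, cut at about 30% in these data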;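 note: 0% = DMSO wells and 100% = unlabeled Bim-BH3 peptide competitor; inhibitors lower millipolarization by displacing the labeled peptide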
Target sequence (Q07817 whole entry, looked up): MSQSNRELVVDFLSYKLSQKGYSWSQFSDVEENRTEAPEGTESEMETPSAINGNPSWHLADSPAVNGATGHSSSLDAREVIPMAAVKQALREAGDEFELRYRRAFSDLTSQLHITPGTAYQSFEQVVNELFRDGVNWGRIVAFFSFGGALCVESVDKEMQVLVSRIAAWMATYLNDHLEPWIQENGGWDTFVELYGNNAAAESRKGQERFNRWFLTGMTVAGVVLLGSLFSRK
MCL1 BIM primary – MCL1-BIM-BH3 interaction inhibition (human); AID 2057; Q07820; inhibition, % at 10.9 µM; GST-MCL1 / FITC-Bim-BH3 fluorescence polarization; 0.68% of 320,000 active;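 active = inhibition above the mean inhibition of all tested compounds plus 3 SD, set per campaign, cut at about 40% in these data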;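 note: 0% = DMSO wells and 100% = unlabeled Bim-BH3 peptide control; higher means more loss of mP so more displacement of Bim peptide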
An asterisk follows results filed as active; x = not tested or not shown; ! = a repeat was not active. Compounds with a hit are over-represented: about 2.3% of the library has one in this group of screens.

SMILES | Mcl1 Bid PPI | Mcl1-Noxa inh | GLD-1 RNA inh | Mcl-1 Bim block | Bcl-xL primary | MCL1 BIM primary
O=c1[nH]c(=O)n(CCc2ccccc2)c(O)c1C=NCc1ccc2c(c1)OCO2 | 67* | -103 | 1 | -1 | -6 | -3
COc1ccc(CCNC(=O)COC(=O)Cc2ccccc2)cc1 | 78* | 7 | 3 | -7 | -13 | -27
CN(C=O)CP(=O)(O)CN(C)C=O | 60* | 6 | 5 | -2 | 7 | 2
c1cncc(C2CCCCN2)c1 (stereo unspecified) | 61* | 14 | 8 | x | 22 | 18
CCOc1cc(C=C2C(=O)NC(=O)NC2=O)ccc1OS(=O)(=O)c1ccccc1 | -2 | 60* | 1 | -1 | 6 | 9
CCCCCCn1c(O)c(C=NCCN2CCOCC2)c(=O)[nH]c1=O | 99* | 25 | -9 | -1 | -8 | -16
CCCNC(=O)c1c(N)n(Cc2ccco2)c2nc3ccccc3nc12 | 17 | 38 | 17 | 2 | 29 | 31
Cc1ccc(/C=C2\C(=O)NC(=S)N(c3cccc(F)c3)C2=O)o1 | x | x | -8 | x | -19 | -14
O=C(N/N=C/c1c(O)n(Cc2ccc(F)cc2)c(=O)[nH]c1=O)c1ccccc1 | -52 | -85 | -1 | x | 6 | 33
O=C1CN=C(c2ccccc2)c2cc(Cl)ccc2N1 | x | x | 3 | x | x | x
Cc1ccc2c(c1)=C/C(=C\c1c(O)[nH]c(=S)[nH]c1=O)C(=O)N=2 | -20 | 57* | 7 | -2 | 15 | 2
Oc1ccc2c3c1O[C@H]1c4[nH]c5ccccc5c4C[C@@]4(O)C(C2)N(CC2CC2)CC[C@]314 | 13 | 17 | 1 | 0 | 19 | 66*
CN1CCN(c2ccc(S(C)(=O)=O)cc2[N+](=O)[O-])CC1 | -34 | 8 | -8 | -3 | -1 | -5
CN1C(=O)N(C)C(=O)C2(Cc3cc(N)ccc3N3CCN(c4ccccc4F)CC32)C1=O (stereo unspecified) | 91* | 57* | 13 | 4 | 20 | 18
CCCNC(=O)c1c(N)n(Cc2ccc3c(c2)OCO3)c2nc3ccccc3nc12 | -22 | 56* | 11 | 1 | 7 | 12
COc1cc(O)c(C(=O)O)c(-c2cc(O)c(O)cc2C)c1 | -36 | 93* | 3 | x | 17 | 28
COc1cc(/C=C2\C(=O)NC(=O)N(c3ccccc3)C2=O)c([N+](=O)[O-])cc1OC | -77 | 20 | x | 15 | x | x
CC(C)c1ccc(N2C(=O)NC(=O)/C(=C/c3cnc(-c4ccccc4)nc3)C2=O)cc1 | -8 | 61* | -8 | -4 | -2 | 2
O=C(O)CCC(=O)NCCC1=c2ccccc2=N/C1=C\c1c(O)n(Cc2ccc(F)cc2)c(=S)[nH]c1=O | 100* | 104* | 5 | x | 7 | 8
COc1cc2nc(N3CCN(C(=O)c4ccco4)CC3)nc(N)c2cc1OC | 67*! | 58*! | -2 | 3 | 10 | 6
COc1cc(C=C2C(=O)NC(=O)NC2=O)ccc1OS(=O)(=O)c1ccccc1[N+](=O)[O-] | x | x | 9 | x | 7 | 13
Cn1c(O)c(C=Nc2ccc(F)cc2)c(=O)[nH]c1=O | x | x | 1 | x | 4 | 0
O=C1NC(=O)C2(Cc3ccccc3N3CCCC32)C(=O)N1 (stereo unspecified) | -4 | 10 | 19 | 0 | 37* | 35
CN1CCN(c2cccc3c2C(=O)c2ccccc2C3=O)CC1 | -8 | 47 | x | -6 | x | x
CN1C(=O)N(C)C(=O)C2(Cc3c(ccc4ccccc34)N(C)C2)C1=O | -74 | 51* | 4 | -1 | 11 | 4
SMILES | Mcl1 Bid PPI | Mcl1-Noxa inh | GLD-1 RNA inh | Mcl-1 Bim block | Bcl-xL primary | MCL1 BIM primary
O=[N+]([O-])c1cc(Cl)c(Cl)cc1Cl | x | x | 3 | x | 4 | 4
O=C1/C(=C/c2cc3c(cc2Cl)OCO3)N2CCC1CC2 | -14 | 22 | 54* | -2 | 4 | 6
CCC(CO)(C(=O)OC1CC2CCC(C1)N2C)c1ccccc1 (stereo unspecified) | x | x | 3 | x | 5 | 12
O=C1NC(=O)C(=Cc2ccc(-c3ccc(F)cc3O)o2)C(=O)N1 | x | x | -31 | x | -54 | -71
COc1ccccc1-n1c(O)c(/C=C2\C=Nc3ccccc32)c(=O)[nH]c1=O | x | x | -19 | x | -11 | -26
CSc1ncc(/C=C2/C(=O)NC(=O)N(c3ccc(C(C)C)cc3)C2=O)cn1 | -31 | 39 | -3 | -2 | 6 | 4
CCCCCCn1c(O)c(C=NCCN2CCCCC2)c(=O)[nH]c1=O | -15 | 7 | -4 | 0 | 6 | 1
CCC1(c2ccccc2)C(=O)N(COC)C(=O)N(COC)C1=O | 13 | 52* | 5 | 1 | 1 | 2
O=C1NC(=O)N(Cc2ccccc2)C(=O)/C1=C/c1cnc(-c2ccccc2)nc1 | -17 | 51* | -13 | -3 | -9 | 0
COc1cc(OC)c(OC)cc1CNCCc1ccc2c(c1)OCO2 | x | x | 7 | x | 6 | 12
C[C@]12CC[C@@H]3c4ccc(O)c(O)c4CC[C@H]3[C@@H]1CC[C@@H]2O | -76 | 64* | 4 | 4 | 11 | 14
CC(C)CCNC(=O)c1c(N)n(Cc2ccc3c(c2)OCO3)c2nc3ccccc3nc12 | 26 | 30 | 8 | 4 | 5 | 5
C[C@]12CC[C@H](O)CC1=CCC1C2CC[C@@]2(C)C1C[C@@H]1CC(=O)O[C@@H]12 (stereo partly specified) | x | x | 5 | x | x | x
Cc1ccc2c(c1)=NC(=O)/C(=C/c1c(O)[nH]c(=O)[nH]c1=O)C=2 | -116 | 1 | 3 | x | -1 | -3
COc1ccc(C(=O)CC2(CC(=O)c3ccc(OC)cc3)C(=O)N(C)C(=O)N(C)C2=O)cc1 | -24 | -6 | 1 | 0 | 1 | 7
O=C1/C(=C\c2ccc(Cl)c(Cl)c2)N2CCC1CC2 | 54* | 10 | 0 | x | -3 | 4
COP(=O)(CC(=O)O)c1ccccc1 (stereo unspecified) | -15 | 0 | -3 | 95* | 1 | 0
CC(C)CNC(=O)c1c(N)n(Cc2ccco2)c2nc3ccccc3nc12 | 33 | 87* | 22 | 1 | 16 | 23
C=CCC1(CN2CCCCCC2=O)C(=O)NC(=O)NC1=O | 61* | -12 | -5 | 1 | -1 | 8
O=C1Nc2ccccc2C1Cc1nc2ccccc2c(=O)n1-c1ccccc1 (stereo unspecified) | 54* | 27 | 3 | x | 2 | -1
COc1ccc(N2C(=O)/C(=C/c3cc(C)n(-c4ccc(C)cn4)c3C)C(=O)NC2=S)c(OC)c1 | -26 | 15 | 0 | 16 | 15 | 5
CN1CCN(C(=O)O[C@H]2c3nccnc3C(=O)N2c2ccc(Cl)cn2)CC1 | x | x | -2 | x | 7 | 10
Cc1cccc(N2C(=O)/C(=C/c3ccc(CN(CCC#N)S(C)(=O)=O)o3)C(=O)NC2=S)c1 | 4 | 53* | 0 | 2 | 8 | 13
